The record followed here is PubChem BioAssay (Tox21).

Structures are written as SMILES. Values joined by “and” are separate entries in the source; they are usually repeats but may differ in a detail not shown here. Equal values may be shown once. Inconclusive results are not listed. Some compounds were tested as several samples or in several runs, with calls that do not always agree. Active and inactive are the calls of the source. Unless noted, calls follow the shape of the dose curve; as a rule, active = well fitted curve in the direction sought with a large enough effect in the repeat runs; inconclusive = weak or mixed curves; inactive = no such curve, though single readings can be large; an effect the other way counts as inactive or inconclusive.

A short description of experiment [1]: qHTS assay for small molecules that induce genotoxicity in human embryonic kidney cells expressing luciferase-tagged ATAD5 (AID 651632). Also: nearly all actives have a fitted effect of over 15% in size. In outline:
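Luminescence read-out: after 16 hr compound exposure at 37C, ATAD5-luciferase HEK293T cells received Amplite, 30 min RT, then CCD imaging. A rise in signal marks genotoxic stress.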
(In qHTS, concentration-response curves come from the screen itself.)

The nature of experiment [2]: qHTS assay for small molecules that induce genotoxicity in human embryonic kidney cells expressing luciferase-tagged ATAD5 - cell viability (AID 651634; calls by dose curve; also: nearly all actives have a fitted effect of over 25% in size; also: potency is read from the fitted curve at half-maximal effect). The method in brief:
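HEK293T ATAD5-luc cells, 2,000/well; compound 15.5 hr, 37C/5% CO2; CellTiter-Fluor 30 min, 37C; fluorescence read.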

Experiment [3] is described as follows: qHTS assay for small molecule disruptors of the mitochondrial membrane potential - cell viability (AID 720634; calls by dose curve; also: nearly all actives have a fitted effect of over 20% in size; also: potency is read from the fitted curve at half-maximal effect). In outline:
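Luminescence from CellTiter-Glo (ATP content) gave viability in HepG2 cells, read in the same wells as the MMP dye assay after 1 hr compound exposure at 37 C.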

Experiment [4] in a line: qHTS assay for small molecule disruptors of the mitochondrial membrane potential (AID 720635). Also: potency is read from the fitted curve at half-maximal effect. The method in brief:
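HepG2 cells (2,000/well) attached overnight at 37C, then took compound for 1 hr at 37C, 5% CO2. Mito-MPS dye was added for 30 min; fluorescence was read at 490/535 nm (monomers) and 540/590 nm (aggregates).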

Experiment [5] can be described thus: qHTS assay to test for compound auto fluorescence at 590 nm (red) in HepG2 cells (AID 720674). In outline: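 Intrinsic compound fluorescence in the red window (Ex/Em 540/590 nm) is measured in attached HepG2 cells exposed for 1 hr, DMSO vehicle as baseline, benchmarked to Rose Bengal sodium.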
The nature of experiment [6]: qHTS assay to test for compound auto fluorescence at 535 nm (green) in HepG2 cells (AID 720675).
Experiment [7] in a line: qHTS assay to test for compound auto fluorescence at 460 nm (blue) in HEK293 cells (AID 720678). In outline:
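Triamterene serves as the blue fluorophore standard. Compound signal at 405/460 nm is read in HEK293 wells (2,000 cells, 10% dialyzed FBS) after overnight treatment at 37C.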

A short description of experiment [8]: qHTS assay to test for compound auto fluorescence at 590 nm (red) in HEK293 cells (AID 720679). The method in brief: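 We plated HEK293 cells in 10% dialyzed FBS medium, let them adhere for 4-5 hr, then added 23 nL compound. Overnight at 37C and 5% CO2 preceded fluorescence measurement at 540/590nm.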
The nature of experiment [9]: qHTS assay to test for compound auto fluorescence at 535 nm (green) in HEK293 cell free culture (AID 720682). The method in brief: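 Using fluorescein as calibrant, autofluorescence was quantified at 485/535 nm in cell-free DMEM containing 10% FBS after pintool addition of compound or vehicle.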
Experiment [10] can be described thus: qHTS assay to test for compound auto fluorescence at 590 nm (red) in HEK293 cell free culture (AID 720683). The method in brief: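 Tox21 10K library compounds were pinned into cell-free DMEM with 10% FBS and fluorescence was read at excitation 540 nm. Activity is expressed as Rose Bengal sodium equivalency.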
Experiment [11] in a line: qHTS assay to test for compound auto fluorescence at 590 nm (red) in HepG2 cell free culture (AID 720684). The method in brief:
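Readout: intrinsic compound fluorescence at 590 nm emission after 540 nm excitation, scaled to Rose Bengal sodium. Matrix was cell-free MEM with 10% FBS; DMSO vehicle wells served as control.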

The nature of experiment [12]: qHTS assay to test for compound auto fluorescence at 460 nm (blue) in HepG2 cell free culture (AID 720685). The method in brief: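 Cell-free plates of MEM plus 10% FBS received 23 nL compound or DMSO vehicle; blue-channel (405/460 nm) intensity scored against triamterene as reference fluorophore.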
The nature of experiment [13]: qHTS assay to test for compound auto fluorescence at 535 nm (green) in HepG2 cell free culture (AID 720686).
Experiment [14] is described as follows: qHTS assay to test for compound auto fluorescence at 460 nm (blue) in HepG2 cells (AID 720687). In outline:
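Cells (2,000/well in MEM with 10% FBS) attached overnight at 37 C, then were exposed to compound or DMSO for 1 hr at 37 C, 5% CO2. Fluorescence read at Ex/Em 405/460 nm, expressed as triamterene-equivalent signal.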

Experiment [15] can be described thus: qHTS assay to test for compound auto fluorescence at 535 nm (green) in HEK293 cells (AID 720680).
The nature of experiment [16]: qHTS assay to test for compound auto fluorescence at 460 nm (blue) in HEK293 cell free culture (AID 720681). In outline: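 Test compounds were pinned into cell-free culture medium (DMEM with 10% FBS) and fluorescence was read directly at Ex/Em 405/460 nm. Signals were expressed as fluorescence equivalents of triamterene, with DMSO vehicle as control.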
The target of experiment [17] is Glucocorticoid receptor (Homo sapiens) (UniProt P04150). Nature of the experiment: qHTS assay to identify small molecule agonists of the glucocorticoid receptor (GR) signaling pathway (AID 720691; active = well fitted activation curve with a large enough effect in the signal ratio in the repeat runs, not every such curve was filed as active; the % refers to the signal ratio; also: potency is read from the fitted curve at half-maximal effect). The method in brief: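 HeLa GR-bla reporter line; cells pre-incubated 4 h, compound in DMSO 18 h at 37 C; LiveBLAzer B/G FRET substrate 2 h RT; fluorescence intensity read-out.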

The target is the same in experiment [18]. Description: qHTS assay to identify small molecule antagonists of the glucocorticoid receptor (GR) signaling pathway (AID 720692; active = well fitted inhibition curve with a large enough effect in the signal ratio in the repeat runs, not every such curve was filed as active; the % refers to the signal ratio). The method in brief:
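Read-out: beta-lactamase FRET substrate fluorescence, 2 h at room temperature, in HeLa cells stably carrying a GRE-driven bla reporter. Compounds were co-incubated with 5 nM dexamethasone agonist (final) for 18 h at 37 C.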

A short description of experiment [19]: qHTS assay for small molecule agonists of the p53 signaling pathway - cell viability (AID 651633; calls by dose curve;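 also: p53RE-bla HCT reporter cells with a stable beta-lactamase p53 reporter; series mostly up to about 83 µM; nearly all actives have a fitted effect of over 30% in size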). The method in brief:
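p53RE-bla cells, seeded at 4,000 per well and rested 5 h at 37 C/5% CO2, received compounds in DMSO for 16 h at 37 C. CellTiter-Glo was then added, and luminescence was read after 30 min at room temperature to gauge cytotoxicity.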

Sequence of Glucocorticoid receptor (Homo sapiens) (P04150 whole entry, looked up): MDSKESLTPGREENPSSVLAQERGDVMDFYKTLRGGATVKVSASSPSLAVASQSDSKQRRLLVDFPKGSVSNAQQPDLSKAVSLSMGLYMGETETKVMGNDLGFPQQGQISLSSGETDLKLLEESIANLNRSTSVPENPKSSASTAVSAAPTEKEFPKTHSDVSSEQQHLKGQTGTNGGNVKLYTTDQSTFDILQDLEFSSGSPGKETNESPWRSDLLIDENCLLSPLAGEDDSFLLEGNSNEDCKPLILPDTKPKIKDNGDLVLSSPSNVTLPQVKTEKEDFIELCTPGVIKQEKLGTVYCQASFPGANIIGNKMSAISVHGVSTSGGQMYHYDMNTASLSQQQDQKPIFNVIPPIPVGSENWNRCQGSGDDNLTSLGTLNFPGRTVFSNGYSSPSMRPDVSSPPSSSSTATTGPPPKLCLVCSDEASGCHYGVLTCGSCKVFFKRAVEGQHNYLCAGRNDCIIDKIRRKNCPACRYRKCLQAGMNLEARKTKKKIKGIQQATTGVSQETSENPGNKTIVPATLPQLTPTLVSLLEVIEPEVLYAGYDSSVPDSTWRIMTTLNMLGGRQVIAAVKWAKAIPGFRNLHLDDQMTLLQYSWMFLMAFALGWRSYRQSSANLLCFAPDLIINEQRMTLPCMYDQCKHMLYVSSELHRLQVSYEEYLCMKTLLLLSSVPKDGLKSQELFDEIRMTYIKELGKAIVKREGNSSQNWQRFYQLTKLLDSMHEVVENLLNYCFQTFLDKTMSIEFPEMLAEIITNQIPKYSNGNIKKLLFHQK

As to `BrC1CCC(Br)C(Br)CCC(Br)C(Br)CCC1Br` (stereo unspecified), the Potency entry in experiment [1], in [2], in experiment [3], in [6], in [7] and in experiment [9] was “inactive” in each case. The Potency entry in experiment [12], in [13] and in experiment [14] was “inactive” in each case. The Potency in experiment [4] was 3.84 µM (active) and 9.19 µM (active). Also, the compound was called inactive in experiment [5], in experiment [8], in experiment [10] and in [11].

As for `c1ccc2c(c1)CCCC2C1=NCCN1` (stereo unspecified), the Potency entry in experiment [1], in experiment [2], in [3], in experiment [6], in experiment [7] and in experiment [15] was “inactive” in each case. In addition, the Potency entry in experiment [16], in experiment [9], in [12], in [13] and in experiment [14] was “inactive” throughout. The compound was called inactive in experiment [5], in experiment [8] and in [11].

Regarding `COc1ccc(COC(C)=O)cc1`, the Potency result in [1], in experiment [2], in [3], in [4], in [6] and in experiment [7] was “inactive” throughout. Moreover, the Potency result in experiment [15], in [16], in experiment [9], in [12], in experiment [13] and in [14] was “inactive” in each case. Moreover, the result in experiment [8], in [10] and in [11] was inactive.

`CN(C)c1ccc(C(=C2C=CC(=[N+](C)C)C=C2)c2ccccc2)cc1`: the Potency result in experiment [1], in experiment [6], in experiment [7], in experiment [15], in experiment [16] and in [9] was “inactive” in each case. The Potency result in [12], in experiment [13], in [14] and in experiment [17] was “inactive” throughout. In addition, the Potency result was “inactive and 17.2 µM (active)” in experiment [3]; 29.8 µM (active) and 77 nM (active) in experiment [4]. For the same compound, the compound was classed as inactive in experiment [5], in experiment [8], in [10] and in [11].

For the compound `O=C1Nc2ccccc2C1(c1ccc(O)cc1)c1ccc(O)cc1`, the Potency entry in [1], in [2], in [3], in experiment [6], in [7] and in experiment [15] was “inactive” throughout. Further, the Potency entry in experiment [16], in [9], in [12], in experiment [13] and in [14] was “inactive” each time. Also, the Potency in experiment [4] was 13.7 µM (active). Moreover, the compound was classed as inactive in [5], in experiment [8], in [10] and in [11].

Regarding `CCc1cc(C(C)(C)C)c(O)c(C(C)(C)C)c1`, the Potency result in experiment [1], in [3], in experiment [6], in experiment [7], in experiment [15] and in [9] was “inactive” in each case. In addition, the Potency result in [12], in experiment [13], in [14], in experiment [17] and in experiment [18] was “inactive” each time. Besides, in experiment [4], the Potency is 15.5 µM (active) and 30.6 µM (active). For the same compound, the compound was called inactive in [8], in experiment [10] and in experiment [11].

Turning to `CCCCCCCCCCCCCC[P+](CCCC)(CCCC)CCCC`, the Potency entry in experiment [1], in experiment [6], in experiment [7], in experiment [15], in [16] and in [9] was “inactive” in each case. The Potency entry in experiment [12], in experiment [13] and in experiment [14] was “inactive” each time. For the same compound, the Potency was 30.5 µM (active) and 27.3 µM (active) in [2]; 34.2 µM (active) and 24.3 µM (active) in [3]; 542 nM (active) and 486 nM (active) in experiment [4]. In addition, the compound was called inactive in [5], in experiment [8], in [10] and in experiment [11].

Turning to `c1ccc2c(c1)-c1cccc3c1c-2cc1ccccc13`, the Potency result in experiment [1], in experiment [2], in experiment [6], in experiment [7], in experiment [15] and in [9] was “inactive” each time. For the same compound, the Potency result in [12], in experiment [13] and in experiment [14] was “inactive” in each case. The Potency in [3] was 17.2 µM (active); in [4] it was 13.4 µM (active) and 13.7 µM (active); in [17], 21.4 µM [fluorescent] (active) and 49 µM [fluorescent] (active). Moreover, the result in [8], in experiment [10] and in [11] was inactive.

On to `O=C1NCC2(CCN(CCc3ccccc3)CC2)O1`, for which the Potency entry in experiment [1], in experiment [19], in [3], in experiment [6], in [7] and in [16] was “inactive” each time. In addition, the Potency entry in [9], in experiment [12], in experiment [13], in [14], in experiment [17] and in experiment [18] was “inactive” in each case. Moreover, the call in [5], in experiment [8] and in experiment [11] was inactive.

For the compound `Cc1ccc(S(=O)(=O)Oc2ccc(N=Nc3ccc(-c4ccc(N=Nc5c(O)ccc6cc(S(=O)(=O)O)cc(S(=O)(=O)O)c56)c(C)c4)cc3C)cc2)cc1`, the Potency entry in experiment [19], in experiment [3], in [6], in [7], in [15] and in experiment [16] was “inactive” in each case. In addition, the Potency result in experiment [9], in [12], in [13], in experiment [14] and in experiment [17] was “inactive” each time. Moreover, the Potency in experiment [2] was 54.7 µM (active) and 20 µM (active). The call in experiment [5], in experiment [8], in experiment [10] and in experiment [11] was inactive.

In the case of `NC12CC3CC(CC(C3)C1)C2`, the Potency entry in [1], in experiment [2], in experiment [3], in experiment [6], in [7] and in experiment [15] was “inactive” in each case. In addition, the Potency result in experiment [16], in experiment [9], in experiment [12], in experiment [13], in [14] and in [17] was “inactive” in each case. Besides, the Potency result in experiment [18] was “inactive”. Moreover, the call in experiment [5], in [8], in experiment [10] and in [11] was inactive.

Turning to `Cc1cc(OCCOCC[N+](C)(C)Cc2ccccc2)ccc1C(C)(C)CC(C)(C)C`, the Potency result in experiment [1], in experiment [6], in experiment [7], in [15], in experiment [9] and in experiment [12] was “inactive” throughout. The Potency entry in experiment [13] and in [14] was “inactive” each time. In addition, the Potency in experiment [2] was 9.63 µM (active); in experiment [3], 12.1 µM (active); in experiment [4] it was 16.8 µM (active) and 3.05 µM (active). Besides, the outcome in experiment [8] and in [11] was inactive.

`CC(COc1ccccc1)N(CCCl)Cc1ccccc1` (stereo unspecified): the Potency entry in experiment [3], in [6], in [7], in experiment [15], in experiment [16] and in [9] was “inactive” in each case. In addition, the Potency entry in [12], in experiment [13], in experiment [14] and in experiment [17] was “inactive” in each case. In addition, in experiment [4], the Potency result was “inactive and 43.7 µM (active) and 43.3 µM (active)”. Besides, the call in [5], in experiment [8] and in experiment [11] was inactive.
